In PubChem BioAssay (NCI) one finds growth data, which are given here for 13 molecules.

Structures are written as SMILES. About 83,000 compounds went through this panel and 20% of them were active in at least one assay; those are over-represented in the sample as a whole.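 96-well plates, one dose, 48 hours. Percent growth reported; active if below 10.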 A number with no mark means an inactive call. Activity calls are given as the source filed them.

Test systems include SK-MEL-2 melanoma; EKVX NSCLC; SN12C renal; UO-31 renal; TK-10 renal; ACHN renal; CAKI-1 renal; A498 renal; CCRF-CEM leukemia; MOLT-4 leukemia.
Holding throughout (assay): NCI-60 one-dose screen, 48 h (100 = growth as untreated, 0 = no growth, -100 = all killed)
Holding throughout (conditions): 10 µM unless noted

`CCCCCCCCCCCCC1CCC(=O)O1` (stereo not given): the growth was 103% with SK-MEL-2 melanoma; 92.7% with EKVX NSCLC; 98.9% with SN12C renal; 92.5% in the assay on UO-31 renal; 102% with TK-10 renal; 97.3% in the assay on ACHN renal. The growth with CAKI-1 renal was 91.6%; with A498 renal, 96.2%; with CCRF-CEM leukemia it was 105%; in the assay on MOLT-4 leukemia it was 95.5%.

`c1ccc(-c2ccc(-c3ccccc3)[nH]2)cc1`: the growth with SK-MEL-2 melanoma was 98.7%; in the assay with EKVX NSCLC, 75.6%; in the assay with SN12C renal it was 95.5%; in the assay on UO-31 renal, 87%; in the assay with TK-10 renal, 138%; in the assay with ACHN renal, 100%. Besides, the growth was 83.6% in the assay with CAKI-1 renal, 63.7% with A498 renal, 90.9% with CCRF-CEM leukemia and 80.3% with MOLT-4 leukemia.

As to `CN(C)CCNC(=O)n1cc(-c2ccncc2)c(-c2cc(O)cc(Cl)c2)n1`, the growth is 96.3% in the assay on SK-MEL-2 melanoma; 107% in the assay with EKVX NSCLC; 91.9% with SN12C renal; 104% with UO-31 renal; 92.6% in the assay on TK-10 renal; 80.6% in the assay on ACHN renal. Further, the growth is 109% in the assay on CAKI-1 renal, 82.2% in the assay on A498 renal, 88% in the assay with CCRF-CEM leukemia and 86.4% with MOLT-4 leukemia.

Regarding `COc1ccc(C(=O)OC2C(OC3C(O)COC(O[C@H]4C[C@H]5[C@@H]6CC=C7C[C@@H](O)CC[C@]7(C)[C@H]6CC[C@]5(C)[C@H]4[C@H](C)C(=O)CCC(C)C)C3OC(N)=O)OCC(O)C2O)cc1` (stereo not given in full), the growth in the assay on SK-MEL-2 melanoma was -62% (active); with EKVX NSCLC, 19.5%; in the assay on SN12C renal, 44.7%; with UO-31 renal it was -39% (active); in the assay on TK-10 renal it was -1.71% (active); in the assay on ACHN renal, 40.5%. The growth with CAKI-1 renal is -36.7% (active); with A498 renal, -80.1% (active); with CCRF-CEM leukemia, -25.8% (active); in the assay on MOLT-4 leukemia it was -42.3% (active).

For the molecule `O=C(Nc1cccc(-n2ccc3c(NC(=O)c4ccccc4)nccc32)c1)c1ccc(N2CCOCC2)c(C(F)(F)F)c1`, the growth in the assay on SK-MEL-2 melanoma was 13.4%; with EKVX NSCLC, 45.5%; in the assay with SN12C renal, 34%; in the assay with UO-31 renal it was 5% (active); in the assay on TK-10 renal, 6.82% (active); with ACHN renal it was 24.2%. For the same molecule, the growth in the assay with CAKI-1 renal was 14.8%; in the assay with A498 renal, 21.9%; in the assay with CCRF-CEM leukemia, 15.7%; in the assay with MOLT-4 leukemia it was 17.4%.

As to `CCCCCCCCOC(=O)C(C)OC(=O)OCCOCCOC(=O)OC(C)C(=O)OCCCCCCCC` (stereo not given), the growth with SK-MEL-2 melanoma is 110%; in the assay with EKVX NSCLC, 94%; in the assay with SN12C renal, 99.3%; with UO-31 renal, 87.5%; with TK-10 renal, 115%; with ACHN renal it was 98.8%. For the same molecule, the growth in the assay on CAKI-1 renal was 95.8%; in the assay on A498 renal it was 119%; in the assay on CCRF-CEM leukemia, 102%; in the assay with MOLT-4 leukemia it was 108%.

For `Cn1c(=O)c2c(nc(N/N=C/c3ccccc3Cl)n2C)n(C)c1=O`, the growth with SK-MEL-2 melanoma was 81.6%; in the assay on EKVX NSCLC it was 106%; in the assay with SN12C renal it was 99%; with UO-31 renal, 81.5%; in the assay on TK-10 renal it was 101%; with ACHN renal, 103%. For the same molecule, the growth in the assay on CAKI-1 renal was 97.8%; in the assay on A498 renal, 170%; with CCRF-CEM leukemia it was 94.5%; with MOLT-4 leukemia it was 95.7%.

Take `O=C1Nc2ccc(Br)cc2/C1=N/c1nc(-c2ccccc2)cs1`: the growth with SK-MEL-2 melanoma was 88%; in the assay with EKVX NSCLC it was 66.8%; with SN12C renal it was 96%; with UO-31 renal, 63.9%; with TK-10 renal it was 109%; in the assay on ACHN renal, 94.8%. For the same molecule, the growth with CAKI-1 renal was 70.7%; with A498 renal it was 78.9%; with CCRF-CEM leukemia, 101%; in the assay with MOLT-4 leukemia, 59.2%.

With `Cc1cccc(/C=N/n2c(-c3ccc(Cl)cc3)nc3c(Br)cc(Br)cc3c2=O)c1`, the growth was 72.5% in the assay with SK-MEL-2 melanoma; 52.3% in the assay with EKVX NSCLC; 47.9% in the assay on SN12C renal; 41.8% in the assay on UO-31 renal; 26.8% in the assay on TK-10 renal; 13.5% in the assay with ACHN renal. Also, the growth in the assay on CAKI-1 renal was 31.2%; with A498 renal, 99.6%; with CCRF-CEM leukemia, 75.6%; with MOLT-4 leukemia it was 55.4%.

`CC(C)OC1OC(OC(C)C)C(OC(C)C)OC1OC(C)C` (stereo not given): the growth was 95.1% in the assay on SK-MEL-2 melanoma; 103% with EKVX NSCLC; 94.6% in the assay on SN12C renal; 92.5% in the assay with UO-31 renal; 102% with TK-10 renal; 95.1% in the assay with ACHN renal. Besides, the growth in the assay with CAKI-1 renal is 93.9%; with A498 renal, 101%; with CCRF-CEM leukemia, 93.4%; with MOLT-4 leukemia, 80.2%.

Consider `COc1cc2ncnc(Nc3ccc(S(=O)(=O)Nc4cc(C)on4)cc3)c2cc1OCCCN1CCN(c2ccc([N+](=O)[O-])cc2)CC1`, for which the growth in the assay on SK-MEL-2 melanoma is 109%; in the assay on EKVX NSCLC, 116%; in the assay with SN12C renal, 102%; with UO-31 renal it was 79.2%; with TK-10 renal, 103%; in the assay on ACHN renal, 109%. In addition, the growth is 92.8% in the assay with CAKI-1 renal, 110% with A498 renal, 99.1% in the assay on CCRF-CEM leukemia and 111% with MOLT-4 leukemia.

With `COc1ccc2nc3ccccc3c(NCc3ccc(Cl)cc3)c2c1`, the growth with SK-MEL-2 melanoma was 71.3%; in the assay with EKVX NSCLC it was 33.8%; in the assay on SN12C renal, 22.1%; in the assay on UO-31 renal, 1.86% (active); in the assay with TK-10 renal, 52.9%; with ACHN renal, 17.1%. For the same molecule, the growth in the assay on CAKI-1 renal was 21.4%; in the assay with A498 renal, 8.58% (active); in the assay with CCRF-CEM leukemia, 8.43% (active); with MOLT-4 leukemia it was -8.25% (active).

Take `COc1ccc(CNc2c3ccccc3nc3ccc(OC)cc23)cc1`: the growth was 40.9% in the assay on SK-MEL-2 melanoma; 24.2% with EKVX NSCLC; 20.8% in the assay on SN12C renal; 6.24% (active) in the assay with UO-31 renal; 33.6% in the assay with TK-10 renal; 10.2% in the assay with ACHN renal. For the same molecule, the growth in the assay on CAKI-1 renal was 19.9%; in the assay on A498 renal, -5.96% (active); with CCRF-CEM leukemia, 19.4%; in the assay with MOLT-4 leukemia it was -0.147% (active).
